# In PubChem BioAssay (NCATS):
# Records with an inconclusive call do not appear. Where a call stands in place of a potency, no number is given. Values without a mark were called inactive. The source made the active and inactive calls. Calls come from the whole dose curve; as a rule, active = well fitted curve in the direction sought with a large enough effect; inconclusive = small, poorly fitted or top-dose-only effect, or another doubt; inactive = no such curve, though single readings can be large; an effect the other way counts as inactive or inconclusive. Where a SMILES comes first, the peptide text is derived from it. [ ]: non-standard residue; d: D form. Hyp = O=C(O)[CH]1C[CH](O)CN1; Phe(ol) = N[CH](CO)Cc1ccccc1; Iva = CC[C](C)(N)C(=O)O; Aib = CC(C)(N)C(=O)O
# What was measured:
# HEK293 = assay: Cytotoxic Profiling of Annotated Libraries Using Quantitative High-Throughput Screening (AID 1296008); settings: Five cell lines viability, CellTiter-Glo ATP luminescence, 48-72 h; max response: stronger effect = lower value; note: nearly all actives have a fitted effect of over 60% in size; note: potency is the fitted concentration of half-maximal effect
# Outline: (§1)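 Compounds were pin-transferred onto cells and incubated 48 or 72 hr at 37 degree Celsius, 95% humidity. CellTiter-Glo was added, plates sat 10 min at room temperature, then ATP-coupled luminescence was imaged as the viability read-out.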
# HaCat [1] = assay: as above; settings: Five cell lines viability, CellTiter-Glo ATP luminescence, 48-72 h; max response: stronger effect = lower value
# Outline: as §1
# NIH3T3 = assay: as above; settings: Five cell lines viability, CellTiter-Glo ATP luminescence, 48-72 h; max response: stronger effect = lower value
# Outline: as §1
# HACAT [2] = assay: qHTS assay to identify novel small-molecules to repurpose for Merkel cell carcinoma treatment (AID 1296009); settings: MCC and control cell lines, CellTiter-Glo viability, 72 h; at 44.8 µM (top of the series) unless noted; note: nearly all actives have a fitted effect of over 60% in size
# Outline: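 qHTS format: cells treated with library compounds in DMSO across 8 (NPC) or 11 (MIPE) concentrations. Readout after 72 hr at 37 degree celsius was CellTiter-Glo luminescence.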
# C33A = assay: Primary qHTS to identify gynecologic anti-cancer compounds using libraries of approved drugs and bioactive compounds (AID 1345084); settings: Gynecologic cancer cell panel viability, ATPlite luminescence, 48 h; series mostly up to 57.5 µM; note: nearly all actives have a fitted effect of over 55% in size; note: potency is the fitted concentration of half-maximal effect
# Outline: (§2)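 Cells, 1,000 per well, were allowed to settle for 16 h at 37 C before compound addition. Five concentrations were tested for 48 h, and viability was read by ATPlite luminescence after 15 min at room temperature.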
# CAOV3 = assay: as above; settings: Gynecologic cancer cell panel viability, ATPlite luminescence, 48 h; series mostly up to 57.5 µM
# Outline: as §2
# CASKI = assay: as above; settings: Gynecologic cancer cell panel viability, ATPlite luminescence, 48 h; series mostly up to 57.5 µM
# Outline: as §2
# Es-2 = assay: as above; settings: Gynecologic cancer cell panel viability, ATPlite luminescence, 48 h; series mostly up to 57.5 µM
# Outline: as §2
# HeLa = assay: as above; settings: Gynecologic cancer cell panel viability, ATPlite luminescence, 48 h; series mostly up to 57.5 µM
# Outline: as §2
# Hek293T = assay: as above; settings: Gynecologic cancer cell panel viability, ATPlite luminescence, 48 h, control line for the selectivity index; series mostly up to 57.5 µM
# Outline: as §2
# JEG-3 = assay: as above; settings: Gynecologic cancer cell panel viability, ATPlite luminescence, 48 h; series mostly up to 57.5 µM
# Outline: as §2
# OV90 = assay: as above; settings: Gynecologic cancer cell panel viability, ATPlite luminescence, 48 h; series mostly up to 57.5 µM
# Outline: as §2
# CRL-7250 = normal cell line; assay: Cytotoxic Profiling of Annotated Libraries Using Quantitative High-Throughput Screening (AID 1296008); settings: Five cell lines viability, CellTiter-Glo ATP luminescence, 48-72 h; max response: stronger effect = lower value; note: nearly all actives have a fitted effect of over 60% in size; note: potency is the fitted concentration of half-maximal effect
# Outline: as §1
smiles,measurement,setting,value
CNC(=O)COC(=O)N1CCC(CCc2ccc(Cl)cc2)CC1,Potency,HEK293,14.6 µM (active)
same,outcome,HaCat [1],inactive
same,max response,NIH3T3,-13%
same,outcome,HACAT [2],inactive
same,Potency,C33A,inactive
same,Potency,CAOV3,inactive
same,Potency,CASKI,inactive
same,Potency,Es-2,inactive
same,Potency,HeLa,inactive
same,Potency,Hek293T,inactive
same,Potency,JEG-3,inactive
same,Potency,OV90,inactive
CCn1c(-c2nonc2N)nc2c(C#CCO)ncc(OCCCN)c21,Potency,HEK293,7.31 µM (active)
same,outcome,HaCat [1],inactive
same,outcome,NIH3T3,inactive
same,outcome,HACAT [2],inactive
same,Potency,C33A,inactive
same,Potency,CASKI,25.1 µM (active)
same,Potency,Es-2,inactive
same,Potency,HeLa,inactive
COc1ccccc1N1CCN(c2ncnc3n[nH]c(Br)c23)CC1,max response,CRL-7250,-14.5%
same,outcome,NIH3T3,inactive
same,Potency,C33A,inactive
same,Potency,CAOV3,inactive
same,Potency,CASKI,inactive
same,Potency,Es-2,inactive
same,Potency,Hek293T,inactive
same,Potency,JEG-3,inactive
same,Potency,OV90,inactive
CCC(C)(NC(=O)C(CCC(N)=O)NC(=O)C1CC(O)CN1C(=O)C(C)(C)NC(=O)C(C)(C)NC(=O)C(CC(C)C)NC(=O)CNC(=O)C(NC(=O)C(C)(C)NC(=O)C(C)(C)NC(=O)C(C)(C)NC(=O)C(Cc1ccccc1)NC(C)=O)C(C)C)C(=O)N1CC(O)CC1C(=O)NC(C)(C)C(=O)NC(CO)Cc1ccccc1 (centres undefined) (Ac-F[Aib][Aib][Aib]VGL[Aib][Aib][Hyp]Q[Iva][Hyp][Aib][Phe(ol)]; configuration not given here),max response,HEK293,-14.6%
same,outcome,HaCat [1],inactive
same,max response,NIH3T3,2.9%
same,outcome,HACAT [2],inactive [at 9.27 µM]
same,"activity change, negative = cytotoxicity",C33A,-28.9% [at 6.55 µM]
same,"activity change, negative = cytotoxicity",CAOV3,-2.26% [at 6.55 µM]
same,"activity change, negative = cytotoxicity",CASKI,-19.9% [at 6.55 µM]
same,"activity change, negative = cytotoxicity",Es-2,-0.689% [at 6.55 µM]
same,"activity change, negative = cytotoxicity",HeLa,-3.33% [at 6.55 µM]
same,"activity change, negative = cytotoxicity",Hek293T,-7.78% [at 6.55 µM]
same,"activity change, negative = cytotoxicity",JEG-3,-14.6% [at 6.55 µM]
same,"activity change, negative = cytotoxicity",OV90,-17.1% [at 6.55 µM]
CC(=O)O[C@H]1C[C@H](OC(C)=O)[C@]2(C)[C@H](CC[C@@]34O[C@@H]3C3=C(C)C(=O)O[C@@H]3C[C@H]42)C1(C)C,Potency,HEK293,5.63 µM (active)
same,outcome,HaCat [1],inactive
same,max response,NIH3T3,-18%
same,outcome,HACAT [2],inactive [at 17.4 µM]
same,Potency,C33A,inactive
same,Potency,CASKI,inactive
same,Potency,Es-2,inactive
same,Potency,HeLa,inactive
same,Potency,Hek293T,inactive
same,Potency,JEG-3,inactive
same,Potency,OV90,inactive
COc1cc2c(Nc3cc(F)c(Cl)c(Cl)c3)ncnc2cc1OCC1CCCN(C)CCC1,Potency,HEK293,8.2 µM (active)
same,Potency,HaCat [1],0.082 µM (active)
same,Potency,NIH3T3,5.17 µM (active)
same,Potency,CAOV3,12.6 µM (active)
same,Potency,JEG-3,inactive
same,Potency,OV90,15.8 µM (active)
O=C(O)c1ccc(N2C(=O)/C(=C/c3ccc(-c4ccc([N+](=O)[O-])cc4)o3)C=C2c2ccccc2)cc1,max response,HEK293,-3.48%
same,outcome,HaCat [1],inactive
same,outcome,HACAT [2],inactive
same,Potency,C33A,inactive
same,Potency,CAOV3,inactive
same,Potency,CASKI,inactive
same,Potency,Es-2,inactive
same,Potency,HeLa,inactive
same,Potency,Hek293T,inactive
same,Potency,JEG-3,inactive
same,Potency,OV90,inactive
COc1ccccc1S(=O)(=O)Nc1ccc2c(c1)CN(C)C(=O)N2,Potency,HEK293,6.51 µM (active)
same,max response,HaCat [1],2.92%
same,Potency,C33A,inactive
same,Potency,CAOV3,inactive
same,Potency,CASKI,inactive
same,Potency,Hek293T,inactive
same,Potency,JEG-3,inactive
same,Potency,OV90,inactive
CC(=O)N1CCN(CCOc2ccc(C3CCN(C4=Nn5c(nnc5C(F)(F)F)CC4)CC3)cc2)CC1,Potency,HEK293,9.2 µM (active)
same,max response,HaCat [1],-1.46%
same,Potency,C33A,inactive
same,Potency,CASKI,inactive
same,Potency,Es-2,inactive
same,Potency,JEG-3,inactive
same,Potency,OV90,inactive
O=C(Nc1cccc([N+](=O)[O-])c1)c1cccc(S(=O)(=O)N2CCCCCC2)c1,Potency,HEK293,6.51 µM (active)
same,max response,HaCat [1],-27.5%
same,Potency,CAOV3,inactive
same,Potency,CASKI,inactive
same,Potency,Es-2,inactive
same,Potency,HeLa,inactive
same,Potency,JEG-3,inactive
CNC1CN(c2ccc3c(=O)c(C(=O)O)cn(-c4nccs4)c3n2)CC1OC (centres undefined),Potency,HEK293,1.06 µM (active)
same,Potency,HaCat [1],1.68 µM (active)
same,Potency,NIH3T3,0.211 µM (active)
same,"activity change, negative = cytotoxicity",CAOV3,-13% [at 11.6 µM]
same,"activity change, negative = cytotoxicity",CASKI,-25.3% [at 11.6 µM]
same,"activity change, negative = cytotoxicity",HeLa,-22.6% [at 11.6 µM]
same,"activity change, negative = cytotoxicity",JEG-3,-9.7% [at 11.6 µM]
same,"activity change, negative = cytotoxicity",OV90,-6.73% [at 11.6 µM]
CC(C)CCNC(=O)c1ccc2c(c1)nc(Nc1n[nH]c3ccc(-c4ccccc4OC(F)(F)F)cc13)n2C1CCC(O)CC1 (centres undefined),Potency,HEK293,9.2 µM (active)
same,outcome,HaCat [1],inactive
same,outcome,HACAT [2],inactive
same,Potency,CAOV3,inactive
same,Potency,CASKI,inactive
same,Potency,Es-2,inactive
same,Potency,HeLa,inactive
same,Potency,Hek293T,inactive
same,Potency,JEG-3,inactive
same,Potency,OV90,inactive
